# Laboratory results taken from ChEMBL document CHEMBL3988442, “University of Dundee, Small-Polar-MMV Screening Library” (2021).
# For some of these results: Results with a measured potency or affinity are listed apart.
# What was measured:
# Design in all cases: scale not given: direction of the effect not stated beside the values
# [1] = target: Protein translocase subunit SecA (Escherichia coli (strain K12)) (UniProt P10408); test: Assay to Identify E. coli SecA ATPase Inhibitors; type: functional; settings: 30 µM
# Chain of Protein translocase subunit SecA (Escherichia coli (strain K12)) (P10408 whole entry): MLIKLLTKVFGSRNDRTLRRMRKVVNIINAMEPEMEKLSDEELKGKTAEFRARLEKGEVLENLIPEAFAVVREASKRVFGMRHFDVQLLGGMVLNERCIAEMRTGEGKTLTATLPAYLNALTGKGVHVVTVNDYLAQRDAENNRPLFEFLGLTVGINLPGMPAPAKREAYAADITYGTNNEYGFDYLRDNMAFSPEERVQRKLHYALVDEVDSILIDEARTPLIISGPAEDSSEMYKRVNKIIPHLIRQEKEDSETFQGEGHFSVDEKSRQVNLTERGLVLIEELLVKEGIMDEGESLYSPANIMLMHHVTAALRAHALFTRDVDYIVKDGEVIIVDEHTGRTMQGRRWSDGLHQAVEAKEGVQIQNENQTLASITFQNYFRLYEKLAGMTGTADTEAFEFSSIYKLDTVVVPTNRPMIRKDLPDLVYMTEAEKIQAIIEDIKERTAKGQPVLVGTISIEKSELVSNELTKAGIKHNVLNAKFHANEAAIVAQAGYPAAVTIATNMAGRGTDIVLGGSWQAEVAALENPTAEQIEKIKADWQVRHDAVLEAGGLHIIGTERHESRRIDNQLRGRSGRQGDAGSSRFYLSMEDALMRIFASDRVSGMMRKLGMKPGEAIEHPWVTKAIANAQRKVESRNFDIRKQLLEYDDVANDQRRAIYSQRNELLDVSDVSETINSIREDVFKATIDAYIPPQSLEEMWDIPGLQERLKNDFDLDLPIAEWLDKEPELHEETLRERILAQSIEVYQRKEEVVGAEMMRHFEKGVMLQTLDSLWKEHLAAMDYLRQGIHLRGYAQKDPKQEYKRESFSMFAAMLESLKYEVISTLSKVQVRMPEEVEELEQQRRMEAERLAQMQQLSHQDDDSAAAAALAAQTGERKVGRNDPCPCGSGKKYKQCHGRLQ
# [2] = target: T1, Ubiquitin-activating enzyme e1, putative (Leishmania donovani (strain BPK282A1)) (UniProt E9BSI1); test: Leishmania donovani Ubiquitin Activating Enzyme (LdE1); type: functional; settings: 30 µM
# T1 sequence (whole entry): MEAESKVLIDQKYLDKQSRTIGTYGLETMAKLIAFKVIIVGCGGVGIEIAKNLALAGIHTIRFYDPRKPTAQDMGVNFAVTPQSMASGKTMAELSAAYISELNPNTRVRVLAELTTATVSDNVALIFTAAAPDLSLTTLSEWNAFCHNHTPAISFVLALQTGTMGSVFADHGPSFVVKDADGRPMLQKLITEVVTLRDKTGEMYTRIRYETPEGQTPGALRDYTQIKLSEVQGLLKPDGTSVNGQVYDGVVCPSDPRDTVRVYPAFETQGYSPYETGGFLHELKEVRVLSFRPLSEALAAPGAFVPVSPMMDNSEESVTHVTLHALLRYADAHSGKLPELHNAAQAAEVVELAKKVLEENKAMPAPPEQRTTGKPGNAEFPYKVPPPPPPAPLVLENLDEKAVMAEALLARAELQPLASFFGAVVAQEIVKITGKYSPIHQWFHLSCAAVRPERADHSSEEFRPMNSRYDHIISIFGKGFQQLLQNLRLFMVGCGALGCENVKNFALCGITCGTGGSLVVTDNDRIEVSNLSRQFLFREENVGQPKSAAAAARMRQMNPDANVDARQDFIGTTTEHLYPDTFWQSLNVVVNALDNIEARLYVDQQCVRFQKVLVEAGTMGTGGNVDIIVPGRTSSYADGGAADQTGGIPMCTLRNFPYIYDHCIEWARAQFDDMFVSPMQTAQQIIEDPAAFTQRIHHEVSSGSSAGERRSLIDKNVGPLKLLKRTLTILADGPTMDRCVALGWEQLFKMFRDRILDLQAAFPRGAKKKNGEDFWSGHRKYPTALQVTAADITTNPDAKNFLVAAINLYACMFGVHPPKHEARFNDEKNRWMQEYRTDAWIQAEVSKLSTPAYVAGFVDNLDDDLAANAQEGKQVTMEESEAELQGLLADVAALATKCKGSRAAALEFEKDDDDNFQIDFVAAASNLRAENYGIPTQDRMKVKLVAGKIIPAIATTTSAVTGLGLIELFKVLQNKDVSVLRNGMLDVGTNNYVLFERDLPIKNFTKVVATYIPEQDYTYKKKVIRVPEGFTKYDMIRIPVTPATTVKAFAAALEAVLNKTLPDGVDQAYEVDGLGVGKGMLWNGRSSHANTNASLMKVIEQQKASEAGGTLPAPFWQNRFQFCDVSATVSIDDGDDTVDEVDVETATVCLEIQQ
# [3] = target: AMP-activated protein kinase, AMPK (Homo sapiens) (UniProt P54646+O43741+P54619+Q9UGJ0+Q9Y478+Q13131+Q9UGI9); test: AMP-dependent Kinase enzyme assay. An in vitro enzyme assay that detects ADP turnover that is directly proportional to AMPK activity. This uses naive AMPK that is activated during the assay with MK-8722; type: functional; settings: 30 µM
# [4] = target: Sialic acid-binding Ig-like lectin 9 (Homo sapiens) (UniProt Q9Y336); test: Hs-Siglec9 ALPHAscreen SOP 20170721; settings: 10 µM
# Chain of Sialic acid-binding Ig-like lectin 9 (Homo sapiens) (Q9Y336 whole entry): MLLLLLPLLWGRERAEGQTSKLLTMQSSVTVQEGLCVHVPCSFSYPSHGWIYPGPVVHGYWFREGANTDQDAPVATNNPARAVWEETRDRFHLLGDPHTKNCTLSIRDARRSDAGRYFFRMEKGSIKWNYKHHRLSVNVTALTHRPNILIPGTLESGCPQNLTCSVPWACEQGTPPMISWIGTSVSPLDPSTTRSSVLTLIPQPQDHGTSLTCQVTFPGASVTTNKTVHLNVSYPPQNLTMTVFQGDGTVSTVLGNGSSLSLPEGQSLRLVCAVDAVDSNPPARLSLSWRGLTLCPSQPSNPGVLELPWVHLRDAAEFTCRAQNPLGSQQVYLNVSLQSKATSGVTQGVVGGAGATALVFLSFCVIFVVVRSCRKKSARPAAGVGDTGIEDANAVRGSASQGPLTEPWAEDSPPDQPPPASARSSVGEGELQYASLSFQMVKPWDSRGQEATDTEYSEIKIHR
# Trypanosoma cruzi = test: Trypanosoma cruzi phosphomannomutase and mannose-1-phosphate guanylyltransferase assay; type: functional; settings: 10 µM
# [5] = target: T2, Arginase-2, mitochondrial (Homo sapiens) (UniProt P78540); test: in vitro enzyme assay to detect the production of urea directly proportional to the activity of Arginase II; type: functional; settings: 33.3 µM; further: in the data most compounds retested in dose-response had high values
# T2 sequence (whole entry): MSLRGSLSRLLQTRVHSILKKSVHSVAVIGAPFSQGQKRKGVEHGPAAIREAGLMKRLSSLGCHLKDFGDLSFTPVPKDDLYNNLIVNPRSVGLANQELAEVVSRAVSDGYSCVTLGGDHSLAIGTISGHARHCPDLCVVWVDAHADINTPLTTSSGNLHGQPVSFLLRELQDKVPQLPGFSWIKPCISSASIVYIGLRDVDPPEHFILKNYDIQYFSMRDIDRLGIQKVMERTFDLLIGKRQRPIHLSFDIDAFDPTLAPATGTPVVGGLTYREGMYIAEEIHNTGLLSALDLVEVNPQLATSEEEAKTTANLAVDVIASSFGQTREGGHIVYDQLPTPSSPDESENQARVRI
# [6] = target: T3, Proteasome subunit beta (Trypanosoma cruzi) (UniProt O96673); test: Trypanosoma cruzi proteasome chymotrypsin-like activity (TcProtChymo) assay.; further: in the data most compounds retested in dose-response had high values; type: functional; settings: 9.37 µM
# T3 sequence (whole entry): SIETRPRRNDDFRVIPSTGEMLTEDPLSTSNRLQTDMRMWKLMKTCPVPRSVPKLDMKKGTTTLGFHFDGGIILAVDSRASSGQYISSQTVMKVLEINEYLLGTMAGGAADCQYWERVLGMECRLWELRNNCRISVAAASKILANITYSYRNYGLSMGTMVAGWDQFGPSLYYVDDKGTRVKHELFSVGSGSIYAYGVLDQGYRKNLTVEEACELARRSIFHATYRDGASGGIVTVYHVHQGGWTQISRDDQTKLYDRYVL
# Homo sapiens = species on record: Homo sapiens; test: To identify inhibition of the IFN signalling (Jak-Stat) pathway via expression of an eGFP reporter gene under the control of an IFN-stimulated response element (ISRE) containing MxA promoter.; type: functional; settings: 30 µM
# [7] = target: T4, Tyrosyl-tRNA synthetase, putative (Trypanosoma cruzi (strain CL Brener)) (UniProt Q4DSP6); test: Trypanosoma cruzi tyrosyl tRNA synthetase (TcYRS) _High Tyrosine SOP; type: functional; settings: 30 µM; further: in the data most compounds retested in dose-response had high values
# T4 sequence (whole entry): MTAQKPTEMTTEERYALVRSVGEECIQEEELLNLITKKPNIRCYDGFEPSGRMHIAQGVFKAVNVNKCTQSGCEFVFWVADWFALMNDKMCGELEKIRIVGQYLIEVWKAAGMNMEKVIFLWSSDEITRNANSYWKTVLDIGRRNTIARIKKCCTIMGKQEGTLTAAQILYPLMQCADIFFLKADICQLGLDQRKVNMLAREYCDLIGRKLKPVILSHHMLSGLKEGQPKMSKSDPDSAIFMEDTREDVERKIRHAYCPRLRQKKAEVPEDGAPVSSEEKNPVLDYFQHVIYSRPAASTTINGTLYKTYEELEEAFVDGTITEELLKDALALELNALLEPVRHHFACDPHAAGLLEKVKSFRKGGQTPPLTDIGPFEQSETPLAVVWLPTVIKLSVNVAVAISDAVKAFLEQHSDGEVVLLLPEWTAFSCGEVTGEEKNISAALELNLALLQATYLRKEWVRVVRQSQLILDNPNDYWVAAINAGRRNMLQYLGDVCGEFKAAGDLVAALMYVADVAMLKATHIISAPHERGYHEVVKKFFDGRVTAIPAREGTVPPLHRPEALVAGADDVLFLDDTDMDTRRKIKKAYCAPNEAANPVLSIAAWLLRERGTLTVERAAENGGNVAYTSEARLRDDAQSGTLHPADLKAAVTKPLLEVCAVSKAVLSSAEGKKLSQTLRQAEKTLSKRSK
# [8] = target: T4, Tyrosyl-tRNA synthetase, putative (Trypanosoma cruzi (strain CL Brener)); test: Trypanosoma cruzi tyrosyl tRNA synthetase (TcYRS) SOP; type: functional; settings: 30 µM
# [9] = target: Chromo domain-containing protein 1 (Saccharomyces cerevisiae (strain ATCC 204508 / S288c) (Baker's yeast)) (UniProt P32657); test: ScCHD-1 Enzyme Inhibition Assay; type: functional; settings: 30 µM; further: in the data most compounds retested in dose-response had high values
# Chain of Chromo domain-containing protein 1 (Saccharomyces cerevisiae (strain ATCC 204508 / S288c) (Baker's yeast)) (P32657 whole entry, the tested form may be a part): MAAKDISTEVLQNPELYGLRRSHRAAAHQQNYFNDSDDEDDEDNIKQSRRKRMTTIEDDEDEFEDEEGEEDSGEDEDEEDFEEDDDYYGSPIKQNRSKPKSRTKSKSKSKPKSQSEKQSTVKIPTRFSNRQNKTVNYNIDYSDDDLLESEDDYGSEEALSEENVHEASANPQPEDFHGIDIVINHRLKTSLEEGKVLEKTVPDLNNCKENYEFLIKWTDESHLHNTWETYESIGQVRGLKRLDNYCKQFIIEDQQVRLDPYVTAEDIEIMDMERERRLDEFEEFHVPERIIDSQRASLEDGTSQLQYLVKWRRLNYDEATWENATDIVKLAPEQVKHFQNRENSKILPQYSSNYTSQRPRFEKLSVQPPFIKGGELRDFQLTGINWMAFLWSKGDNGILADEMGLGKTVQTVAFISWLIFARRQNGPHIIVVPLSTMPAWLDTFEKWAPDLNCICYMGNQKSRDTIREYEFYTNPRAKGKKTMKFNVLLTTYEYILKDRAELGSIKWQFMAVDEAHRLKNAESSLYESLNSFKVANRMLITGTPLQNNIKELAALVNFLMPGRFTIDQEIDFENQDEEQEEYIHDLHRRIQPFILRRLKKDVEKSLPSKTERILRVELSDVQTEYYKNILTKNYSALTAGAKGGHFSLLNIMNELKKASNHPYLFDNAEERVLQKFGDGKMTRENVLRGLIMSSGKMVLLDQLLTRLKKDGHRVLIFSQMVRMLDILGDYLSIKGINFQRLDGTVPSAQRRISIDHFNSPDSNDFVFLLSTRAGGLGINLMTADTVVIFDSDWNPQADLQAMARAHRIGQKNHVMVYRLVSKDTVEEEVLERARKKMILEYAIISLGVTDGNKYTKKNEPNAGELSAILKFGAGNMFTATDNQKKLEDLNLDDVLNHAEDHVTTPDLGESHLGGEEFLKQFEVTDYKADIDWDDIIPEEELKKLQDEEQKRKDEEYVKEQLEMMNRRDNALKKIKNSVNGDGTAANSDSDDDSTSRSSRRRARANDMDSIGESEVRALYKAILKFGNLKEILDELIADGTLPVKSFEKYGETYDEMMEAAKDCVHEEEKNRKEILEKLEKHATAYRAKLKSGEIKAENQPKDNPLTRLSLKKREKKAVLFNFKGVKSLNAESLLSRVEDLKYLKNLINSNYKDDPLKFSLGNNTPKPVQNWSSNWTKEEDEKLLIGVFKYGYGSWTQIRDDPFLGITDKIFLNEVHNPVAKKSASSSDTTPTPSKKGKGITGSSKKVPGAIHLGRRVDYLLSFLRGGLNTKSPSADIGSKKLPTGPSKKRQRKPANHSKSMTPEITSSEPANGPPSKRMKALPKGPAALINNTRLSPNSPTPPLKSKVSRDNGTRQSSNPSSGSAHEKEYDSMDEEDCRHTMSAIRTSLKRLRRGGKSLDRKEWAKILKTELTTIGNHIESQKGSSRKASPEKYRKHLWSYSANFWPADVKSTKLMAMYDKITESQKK
SMILES,Percent Effect [1],Percent Effect [2],Percent Effect [3],Percent Effect [4],Percent Effect (Trypanosoma cruzi),Percent Effect [5],Percent Effect [6],Percent Effect (Homo sapiens),Percent Effect [7],Percent Effect [8],Percent Effect [9]
CC1CN(CC(=O)Nc2cccnc2)CCN1c1nccs1 (stereo unspecified),-0.157%,2.7%,-1.61%,7.17%,-0.464%,3.14%,1.26%,27.8%,1.98%,-1.22%,13.7%
Cc1noc2ncc(C(=O)NCC3CCOC3)cc12 (stereo unspecified),-4.3%,0%,-6.17%,-5.94%,-6.96%,1.53%,6.35%,26.5%,2.45%,0%,-12.5%
COCCNC(=O)C[C@@H]1COC[C@H]2CN(C(=O)c3cnccn3)C[C@@H]12,-0.696%,8.22%,-4.71%,7.09%,6.15%,1.6%,11.2%,21.4%,9.38%,13.6%,-3.17%
CCOc1cc(C)nc(N2CCN(Cc3nccn3C)CC2)n1,0.029%,4.17%,-6.46%,13.8%,0.875%,12.4%,11.2%,4.49%,5.26%,7.69%,-4.66%
Cc1ccc2cnn(CCC(=O)Nc3c(C)nn(C)c3C)c2c1,-3.51%,5.2%,2.92%,2.18%,-4.03%,-4.14%,5.16%,-0.975%,2.15%,8.64%,-0.912%
CNS(=O)(=O)c1cccc(C(C)NCc2ccccc2)c1 (stereo unspecified),-0.281%,-2.7%,1.68%,-2.19%,-5.08%,1.67%,3.63%,-5.59%,2.97%,1.22%,-1.16%
O=C1CN(Cc2nnc(-c3ccccc3Br)o2)CCN1,-1.52%,9.72%,0.225%,-0.91%,2.43%,2.65%,25.1%,-21.9%,1.05%,7.69%,-3.03%
COC(=O)c1sccc1S(=O)(=O)N1CCC(Oc2ncccc2Cl)CC1,-6.92%,-8.22%,18.7%,1.08%,4.9%,-0.455%,3.02%,35.1%,-19.4%,-20%,-1.89%
CCC(C)N(C)CCNC(=O)NCc1cccc(-n2cncn2)c1 (stereo unspecified),-5.23%,5.41%,-2.01%,27.3%,4.59%,0.248%,9.87%,-1.6%,2.15%,6.17%,-12.3%
Cc1ccc(C(=O)N2CCN(C(=O)NC(C)Cn3ccnc3)CC2)o1 (stereo unspecified),-1.19%,10.5%,2.03%,13.1%,3.38%,2.3%,4.51%,18.1%,3.43%,19.5%,-13.5%
c1cc(-c2cnccn2)cc(-c2ccn(CCN3CCCC3)n2)c1,-2.8%,-21.6%,3.09%,2.06%,-1.54%,-10.9%,6.9%,0.332%,14.3%,7.32%,-0.216%
